We go through 34 compounds from ChEMBL document CHEMBL1961873, “Compounds: GSK PKIS; Assays: Nanosyn kinase panel” (2012).
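Also: reported value is the mean percent inhibition of PIM2, measured in the GSK PKIS kinase inhibitor set screen.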

The target in the assay is Serine/threonine-protein kinase pim-2 (Homo sapiens) (UniProt Q9P1W9). The conditions noted are these: at 0.1 µM.
Chain of Serine/threonine-protein kinase pim-2 (Homo sapiens) (Q9P1W9 whole entry, looked up): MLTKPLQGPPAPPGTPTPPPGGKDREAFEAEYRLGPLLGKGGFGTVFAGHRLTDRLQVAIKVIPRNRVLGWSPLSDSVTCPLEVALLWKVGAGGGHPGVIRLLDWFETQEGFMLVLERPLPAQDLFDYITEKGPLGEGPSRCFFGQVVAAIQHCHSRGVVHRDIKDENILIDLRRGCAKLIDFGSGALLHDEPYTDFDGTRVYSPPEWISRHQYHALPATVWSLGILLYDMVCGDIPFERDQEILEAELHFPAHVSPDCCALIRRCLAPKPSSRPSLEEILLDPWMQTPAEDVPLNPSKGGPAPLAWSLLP
For the compound `CCS(=O)(=O)c1ccc(OC)c(Nc2ncc(-c3cccc(-c4ccccc4F)c3)o2)c1`, the inhibition turned out to be 0.1%.

Regarding `C/C(Nc1ccc(S(N)(=O)=O)cc1)=C1/C(=O)Nc2ccccc21`, the inhibition was found to be 0.75%.

With `CN(C)CCOc1ccc(-c2cc(-c3ccc4c(c3)CCC4=NO)c(-c3ccncc3)o2)cc1`, the inhibition was -0.09%.

For `CCc1cccc(CC)c1/C=C/c1cncc(C(=O)NC)c1`, the inhibition was -0.07%.

Regarding `COc1ccc2cc(-c3c(-c4ccncc4)nc(-c4ccc(S(C)(=O)=O)cc4C)n3C)ccc2c1`, the inhibition was found to be 0.92%.

On to `CCS(=O)(=O)c1ccc(OC)c(Nc2ncc(-c3ccccc3Cl)o2)c1`, for which the inhibition is -0.56%.

For the compound `COc1cc2ncn(-c3cc(OCCc4ccccc4)c(C(N)=O)s3)c2cc1OC`, the inhibition is -0.04%.

As to `CN1CCN(CCCNc2nc3ccc(Oc4ccc(NC(=O)Nc5cc(C(F)(F)F)ccc5F)cc4)cc3[nH]2)CC1`, the inhibition is -1.87%.

On to `Cc1ccc(NC(=O)c2ccoc2)cc1-c1ccc(C(=O)NCC2CC2)cc1`, for which the inhibition was -0.3%.

Consider `COc1ccc2cc(-c3c(-c4ccncc4)nc(-c4ccc([S+](C)[O-])cc4C)n3C)ccc2c1` (centres undefined), for which the inhibition is -0.27%.

For the compound `O=C(NCC1CC1)c1ccc(-c2cccc(C(=O)NC3CC3)c2)cc1`, the inhibition came out at 0.75%.

`O=C(Nc1n[nH]c2cc(-c3cc(F)ccc3F)ccc12)C1CC1`: the inhibition came out at 0.05%.

Regarding `COc1cc(N2CCN(C(C)C)CC2)ccc1Nc1nc(Nc2ccc(F)cc2C(=O)NC[C@@H](O)CO)c2cc[nH]c2n1`, the inhibition is -3.35%.

Consider `NC(=O)c1cc(-c2ccncc2)cc(-c2ccccc2)c1N`, for which the inhibition is -0.25%.

Turning to `Fc1ccc(-c2ncn(C3CCNCC3)c2-c2ccnc(Oc3ccc4c(c3)OCO4)n2)cc1`, the inhibition is -0.04%.

Turning to `FC(F)(F)c1cccc(Nc2nccc(-c3cnn4nc(-c5ccccc5)ccc34)n2)c1`, the inhibition was 0.77%.

`COc1cc2ncn(-c3cc(OCc4ccccc4C(F)(F)F)c(C(C)=O)s3)c2cc1OC`: the inhibition is 0.28%.

Regarding `Fc1ccc(-c2ncn(CCCN3CCOCC3)c2-c2ccncc2)cc1`, the inhibition was 0.24%.

Turning to `NS(=O)(=O)c1ccc(Nc2cc(-c3ccc(O)c(F)c3)n[nH]2)cc1`, the inhibition was -0.39%.

For the compound `CN(C)CCCNc1nccc(-c2c(-c3ccc(F)cc3)nn3cc(C(F)(F)F)ccc23)n1`, the inhibition is -3.76%.

Take `Fc1ccc(-c2c(-c3ccncc3)nc3n2CCS3)cc1`: the inhibition was -3.15%.

With `O=C(Nc1n[nH]c2nc(-c3ccco3)ccc12)C1CC1`, the inhibition was determined as 0.1%.

In the case of `C[C@@H](Oc1cc(-n2cnc3ccc(OCC4CCN(C)CC4)cc32)sc1C(N)=O)c1ccccc1Cl`, the inhibition was 0.64%.

As to `c1ccc(-c2n[nH]cc2-c2ccnc(-c3ccc(OCCN4CCOCC4)cc3)c2)nc1`, the inhibition was determined as 7.01%.

On to `O=C1Nc2ccccc2/C1=C/Nc1ccc(-n2cncn2)cc1`, for which the inhibition turned out to be 0.56%.

With `c1ccc(Oc2ccc(Nc3ncc(-c4ccccc4)o3)cc2)cc1`, the inhibition was found to be 0.31%.

For `CCN(CC)Cc1ccc(Nc2nccc(-c3cnn4ncccc34)n2)cc1`, the inhibition is -3.66%.

Turning to `Cc1ccc(C(=O)NC(C)C)cc1-c1ccc(C(=O)NCC2CC2)cc1`, the inhibition was 0.1%.

Take `COc1cc2ncn(-c3cc(OCc4cccs4)c(C(N)=O)s3)c2cc1OC`: the inhibition is -2.64%.

`O=C(Nc1ccc(Oc2ccc3[nH]c(NC(=O)c4ccccc4)nc3c2)cc1)Nc1cc(C(F)(F)F)ccc1F`: the inhibition was -0.34%.

Consider `COc1ccc(-c2ccc3c(NC(=O)C4CC4)n[nH]c3n2)cc1`, for which the inhibition is -0.37%.

Regarding `COc1cc(Nc2ncc3c(C)nc(-c4cccc(C(F)(F)F)c4)n3n2)cc(OC)c1OC`, the inhibition was 0.34%.

Consider `Fc1ccc(-c2ncn(C3CCNCC3)c2-c2ccnc(Oc3ccc(F)c(F)c3)n2)cc1`, for which the inhibition was -3.98%.

As to `NS(=O)(=O)c1ccc(N/N=C2\C(=O)Nc3ccc(C(=O)NCCCn4ccnc4)cc32)cc1`, the inhibition is 0.82%.
